# High-throughput results from PubChem.
# Fam108B inh – mouse Fam108B serine hydrolase inhibitors, primary screen, counter-screen for RBBP9 inhibitor project, biochemical, fluorescence polarization. 300,000 compounds, 0.33% hits. AID 1947, 2009. inhibition, % at 9.51 µM. recombinant Fam108B, FP-Rh probe fluorescence polarization;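 active means inhibition above the screen mean inhibition plus 3 SD, computed separately per campaign, cut at about 18% in these data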;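 further: inhibitors lower polarization as less probe binds the enzyme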
# PAD4 FP inh – human PAD4 inhibitors, primary screen, biochemical, fluorescence polarization, 1536-well format; AID 485272, 2010; recombinant PAD4, RCA probe fluorescence polarization; Protein-arginine deiminase type-4 (Homo sapiens), Q9UM07; 330,000 compounds, 0.41% hits; inhibition, % at 6.36 µM;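 active means percent inhibition above a cutoff equal to the mean of all tested compounds plus 3 SD, cut at about 15% in these data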;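 further: 0% = PAD4 with RCA probe and DMSO and 100% = probe without PAD4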
# PRMT1 inh – PRMT1 methyltransferase inhibitors, primary screen, biochemical, fluorescence polarization. Protein arginine N-methyltransferase 1 (Homo sapiens), Q99873. recombinant PRMT1, activity-based probe fluorescence polarization. inhibition, % at 2.79 µM. 370,000 compounds, 1.3% hits;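 active means inhibition above about 21% made by adding two undisclosed values, limit read from the data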
# TCR-CD3 inh – inhibitors of human TCR-CD3 interaction, primary screen, biochemical, fluorescence, TAMRA-labeled TCR probe. 360,000 compounds, 0.37% hits. inhibition, % at 9.4 µM. T-cell receptor (TCR). AID 651800, 2012; in the data active means inhibition above about 19%;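 further: recombinant mutant TCR 2C K166C tagged with TAMRA read by polarization; 0% = receptor in buffer alone and 100% = receptor with positive control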
# SIAE inh – human SIAE inhibitors, primary screen, biochemical, fluorescence polarization, FP-Rh probe, 1536-well HTS | Sialate O-acetylesterase (Homo sapiens), Q9HAT2 | SIAE FP-Rh probe binding | inhibition, % at 9.66 µM | 370,000 compounds, 0.69% hits | AID 1053197, 2014;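 active means inhibition above a cutoff: mean of compounds within the control limits plus 3 SD of those, cut at about 17% in these data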;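 further: 0% = plate median of compound wells and 100% = probe without SIAE protein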
# PME-1 primary – PME-1 inhibitors via competitive probe labeling, primary screen, biochemical, fluorescence polarization, FP-Rh probe, HTS; Protein phosphatase methylesterase 1 (Homo sapiens), Q9Y570; 320,000 compounds, 0.53% hits; recombinant PME-1; inhibition, % at 5.9 µM;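 active means inhibition above the campaign mean of all compounds plus 3 SD, cut at about 26% in these data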;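 further: competitive labeling of PME-1 active site by serine hydrolase directed probe; 0% = PME-1 with DMSO and 100% = wells lacking PME-1 enzyme; inhibitors block probe labeling so polarization falls and inhibition rises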
# Target sequence (Q9Y570 whole entry, looked up): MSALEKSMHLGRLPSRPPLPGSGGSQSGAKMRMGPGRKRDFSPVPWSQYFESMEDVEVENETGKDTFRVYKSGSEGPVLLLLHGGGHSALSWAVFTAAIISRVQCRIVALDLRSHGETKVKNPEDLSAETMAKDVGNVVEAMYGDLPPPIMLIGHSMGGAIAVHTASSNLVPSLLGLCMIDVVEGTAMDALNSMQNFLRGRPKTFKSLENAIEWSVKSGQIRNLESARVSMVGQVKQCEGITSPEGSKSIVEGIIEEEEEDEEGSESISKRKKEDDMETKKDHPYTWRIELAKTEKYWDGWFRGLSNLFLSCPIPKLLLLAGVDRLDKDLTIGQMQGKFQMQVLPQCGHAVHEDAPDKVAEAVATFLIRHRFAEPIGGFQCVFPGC
# SIAE inh conf – human SIAE inhibitors, retest, confirmation, biochemical, fluorescence polarization, FP-Rh probe, triplicate; shares compounds with SIAE inh; SIAE FP-Rh activity-based probe; inhibition, % at 9.66 µM; 2,300 compounds, 13% hits; AID 1117263, 2014;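 active means mean inhibition of the replicates above the hit cutoff set in the primary screen, cut at about 17% in these data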;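 further: 0% = SIAE with DMSO and probe and 100% = probe without SIAE; inhibitors lower polarization as more probe stays unbound to SIAE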
# The depositor's hits bear a star; . = no result given. Compounds with a hit are over-represented: about 2.6% of the library has one in this group of screens.
SMILES,Fam108B inh,PAD4 FP inh,PRMT1 inh,TCR-CD3 inh,SIAE inh,PME-1 primary,SIAE inh conf
CCOC(=O)[C@@]1(C#N)[C@@H]2C=CC(C(N)=O)=CN2[C@@H](C(N)=O)[C@@H]1c1cccc(Cl)c1,4,-1,2,3,21*,4,0
c1ccc(-c2ccc(-c3n(-c4ccccn4)c4ccccc4[n+]3-c3ccccn3)cc2)cc1,.,.,7,4,4,.,.
CC[C@H](C(N)=O)N1CCCC1=O,.,.,-4,.,-1,.,.
NP(=O)(OCCCCc1ccccc1)Oc1ccccc1Cl (stereo not given),-3,6,-1,-2,43*,41*,38*
O=c1[nH]c2cc(Cl)ccc2n1C1CCN(Cc2ccc(-c3nc4ccc(F)cc4nc3-c3ccccc3)cc2)CC1,.,.,2,6,-16,.,.
CCN1CCN(CC(=O)c2c(C)n(Cc3ccccc3)c3ccc(OC)cc23)CC1,0,-4,-2,4,-9,-2,.
CCCCCc1cc(O)c2c3c(c(=O)oc2c1)CN(C)CC3,-1,-3,-2,3,3,0,.
CCCCN1C(=N)C(CC)(CC)C(=O)NC1=O,-6,-2,-2,1,21*,-4,1
